From PubChem
mcGAS MS inh: inhibitors of mouse cGAS; recombinant mouse cGAS, cGAMP by RapidFire MS; inhibition, % at 12.5 µM; 130,000 compounds, 0.18% hits; Q8C6L5;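 active means inhibition of cGAS enzyme activity at or above 60%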;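 further: enzyme stimulated by 45 bp dsDNA with ATP and GTP substrates; cGAMP share of summed cGAMP plus half ATP and half GTP signals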
Target sequence (Q8C6L5 whole entry, looked up): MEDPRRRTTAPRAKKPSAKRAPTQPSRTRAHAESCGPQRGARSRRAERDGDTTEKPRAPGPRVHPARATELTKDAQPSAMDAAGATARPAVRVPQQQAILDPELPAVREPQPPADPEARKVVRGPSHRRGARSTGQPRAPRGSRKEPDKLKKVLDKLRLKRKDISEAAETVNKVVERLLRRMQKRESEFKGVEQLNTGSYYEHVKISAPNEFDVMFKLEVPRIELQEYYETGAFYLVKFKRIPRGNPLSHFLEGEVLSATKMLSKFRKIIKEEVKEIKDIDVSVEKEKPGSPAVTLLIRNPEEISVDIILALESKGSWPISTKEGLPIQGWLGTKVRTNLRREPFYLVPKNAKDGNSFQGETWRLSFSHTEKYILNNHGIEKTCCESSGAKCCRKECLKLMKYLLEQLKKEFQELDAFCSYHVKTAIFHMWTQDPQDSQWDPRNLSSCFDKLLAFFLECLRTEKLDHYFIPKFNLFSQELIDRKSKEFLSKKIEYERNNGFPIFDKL
* hit, by the source's call; ! = repeats disagree. The full list was thinned out, with hits kept by preference.

SMILES | mcGAS MS inh
Cc1cc(C)c(S(=O)(=O)Nc2ccc(O)c(C(C(=O)OC(C)C)C(=O)C(F)(F)F)c2)c(C)c1 (stereo not given) | -3
Cc1cccnc1NC(=O)NC1(c2ccc(F)cc2)CCC1 | 78*
Cc1cn2c3c(=O)[nH]c(=O)n(C)c3nc2n1C(C)C | -7
Cc1ccc(S(=O)(=O)NC(=O)C2(C)CCN2C(=O)c2c(C)noc2C)nc1 (stereo not given) | -17
COC(=O)C1=C(C)NC(C)=C(C(=O)OC)C1c1ccccc1[N+](=O)[O-] | 73*!
COc1ccc(/C=C2N=C(/C=C/c3cccc(Cl)c3Cl)OC\2=O)cc1 | 0
Cn1nnnc1SCCCc1nc(-c2ccc(Cl)cc2)no1 | -10
Cc1ccc(Cl)cc1N=Cc1nc(-c2cccc3ccccc23)oc1O | 83*
N[C@@H](Cc1cc(-c2ccc(Cl)cc2Cl)cc(CP(=O)(O)O)c1O)C(=O)O | 70*
COc1c(C)cc(C(=O)C2CCCN(Cc3csc(C(C)=O)c3)C2)cc1C (stereo not given) | -5
COc1ccccc1N1CCN(C(=O)Cc2nc3nc(C)cc(C)n3n2)CC1 | 2
CC(=O)N1CCC(N(CC2CCN(C3CCCC3)CC2)CC2CCCO2)CC1 (stereo not given) | -12
CN(C)S(=O)(=O)Nc1cc(Br)ccc1-n1cccn1 | -8
O=C(c1ccoc1)N1CCOc2c(O)cc(-c3cccc(Cl)c3)cc2C1 | -5
O=C1c2ccccc2C(=O)c2c1ccc(O)c2O | 85*
O=C(O)c1cc(O)c2c(O)c3c(O[C@H]4O[C@H](CO)[C@@H](O)[C@H](O)[C@H]4O)cccc3c(-c3c4cc(C(=O)O)cc(O)c4c(O)c4c(O[C@H]5O[C@H](CO)[C@@H](O)[C@H](O)[C@H]5O)cccc34)c2c1 | 82*!
CN(CC(=O)Nc1ccc(N2CCOCC2)cc1)C(=O)COc1ccccc1C#N | 69*
CC(OC(=O)c1ccc(N(C)C)cc1)C(=O)NCCc1ccc(F)cc1 (stereo not given) | 1
C=CCN(Cc1ccc(Cl)s1)C(=O)Cn1ccccc1=O | -10
Cc1ccc(Sc2ccc(CN3C[C@H](N(C)C)C[C@H]3CO)o2)cc1 | -7
NC(=S)NN=Cc1c[nH]c2ccccc12 | -2
NCc1cc(F)cc(Br)c1 | -4
COc1cc(CN(C)Cc2oc(CO)cc(=O)c2O)ccc1OC(F)F | -31
Cc1cc(C)cc(NC(=O)c2cc(C)c(C)c(S(N)(=O)=O)c2)c1 | -2
O=C(Nc1nc(-c2ccc(Cl)s2)cs1)c1cccs1 | -16
SMILES | mcGAS MS inh
COc1ccc(C(C)=O)cc1CN1C(=O)C(C)ON=C1c1ccco1 (stereo not given) | -6
COCCN(Cc1ccco1)S(=O)(=O)Cc1cccc(C)c1 | 89*
CC(C)n1c(COc2ccccc2)n[nH]c1=S | 5
CC1Sc2ccc(-c3ccco3)cc2N(Cc2ccccc2Cl)C1=O (stereo not given) | 69*
Fc1ccccc1CON=C1CCN(c2ncccn2)CC1 | -6
CC1ON=C(c2ccco2)N(C/C=C/c2ccccc2)C1=O (stereo not given) | 46
COc1ccc(-c2ccc(C(=O)N3CCCC3)o2)c2cccnc12 | 86*
COc1ccc(-c2ccc(NC(=O)C3CC3)nc2)c2cccnc12 | -14
CC(=O)Oc1ccccc1CN1C(=O)C(C)(C)ON=C1c1ccc(C(F)(F)F)cc1 | -13
C=CCNC(=O)CCCn1nc([N+](=O)[O-])c(Br)c1C | -4
COC(=O)c1nc2n(n1)-c1ccccc1S(=O)(=O)N2 | 91*
CCCCCC(C)n1[nH]c(=O)c2c(C)cc(C)nc21 (stereo not given) | 13
Cc1ccc(-c2cc(C(=O)N3C[C@@H]4[C@H](C3)[C@H]3CC[C@@H]4O3)n[nH]2)o1 | 22
Cc1cc(C)n(CCC(=O)N(C)C(C)c2ccon2)c(=O)n1 (stereo not given) | 2
COc1cc(C)ccc1OCC(=O)N1CCC(=O)Nc2ccccc21 | -4
C=CCN(Cc1ccccc1Cl)C(=O)CN1CCCCCC1=O | -7
CC(C)C(Nc1ncnc2sc3c(c12)CCCC3)c1nc(C2CC2)no1 (stereo not given) | -2
CC(C)c1nc(NC(=O)c2[nH]ncc2Br)n(C)n1 | 94*
COc1ccc(Cl)c2sc(N(Cc3cccnc3)C(=O)c3ccccc3S(C)(=O)=O)nc12 | -12
COC(=O)C(=Cc1cc(C)n(CC(F)(F)F)c1C)C(C)=O | -12
CC(C(=O)Nc1cccc(-c2cn3ccsc3n2)c1)n1nc(-c2cccs2)ccc1=O (stereo not given) | 0
CCN1C(=Cc2ccc3cc(C)ccc3[n+]2CC)Sc2ccccc21 | 11
COc1ccc2nc3cc(Cl)ccc3c(Nc3cc(CN4CCCC4)c(O)c(CN4CCCC4)c3)c2n1 | 33
COc1cc(C=C2C(=O)N(C)C(=O)N(C)C2=O)ccc1O | 30
CCOC(C)c1nc(CN(C)Cc2ncnn2C)cs1 (stereo not given) | 1
SMILES | mcGAS MS inh
NC(Cc1ccc(F)cc1)c1csc(Nc2ccc(C(F)(F)F)cn2)n1 (stereo not given) | 67*
COCc1nn2c(nnc3c(=O)n(Cc4ccc(OC)cc4)ccc32)c1-c1ccc(F)cc1 | -6
Cc1cc(-c2nnc3sc(-c4ccc5ccccc5n4)nn23)n[nH]1 | -7
COc1cccc(C(=O)NCCN2CCn3cc(OC)c(=O)cc3C2=O)c1 | 0
CN(Cc1ccc(Cl)s1)Cn1nc(-c2cccnc2)n(C2CC2)c1=S | -3
COc1ccccc1-c1ccc(C(=O)N2CCN(C)C(C)C2)cc1 (stereo not given) | -8
O=C1Nc2ccc(Br)cc2C1=c1sc2nc3ccccc3n2c1=O | 4
COc1coc(C(=O)Nc2nnc(C)s2)cc1=O | 70*
CCC(=O)N(c1nnc(SC(C)C(N)=O)s1)C1CC1 (stereo not given) | -15
O=C(O)CNC(=O)CN1C(=O)CSC1=S | 13
CC(C)c1nc2oc3ccccc3c(=O)c2c(=O)n1-c1ccccc1 | -7
COc1ccc(CNc2ncn[nH]2)cc1OC | -2
CCOC(=O)Oc1cc2oc(=O)sc2cc1Br | 74*
CCN(CC)CCNC(=O)c1cc(N2CCCCCC2)ccn1 | -19
CN(C)c1ccc(CNc2cccc(F)c2C#N)cc1 | -3
COc1ccccc1N1CCN(c2nc(Nc3ccc(C)cc3)c3cn[nH]c3n2)CC1 | -5
O=C(O)C1=CC(=C(c2ccc(O)c(C(=O)O)c2)c2ccc(O)c(C(=O)O)c2)C=CC1=O | 95*
OCc1cc(O)c2c(O)c3c(O)cccc3c(O[C@@H]3O[C@H](CO)[C@H](O)[C@@H](O)[C@H]3O)c2c1 | -6
Cc1nc2c3ccccc3ncn2n1 | -2
Cc1cc(Cl)ccc1N=Cc1nc(-c2ccccc2Br)oc1O | -13
CC1=CC(=NNC(=S)NC2CCCCC2)CC(C)(C)C1 | -10
O=C(Nc1ccc2scnc2c1)C1CC(=O)N(CC2CC2)C1 (stereo not given) | -13
O=C(OCc1cc(-c2cc3ccccc3o2)on1)c1cc2ccccc2o1 | -3
Cc1nnc2sc(-c3ccccc3NC(=S)NC(=O)c3cc4ccccc4o3)nn12 | 71*
O=C(c1cscn1)N1CCCC(N2CCN(Cc3ccc4c(c3)OCO4)CC2)C1 (stereo not given) | -5
CCn1nnc2c(=O)n(Cc3ccccc3)cnc21 | -3
N#Cc1ccc(/C=C2\SCCc3ccccc3C2=O)cc1 | 7
CCC(C)(C)NC(=O)c1ccc(-n2cncn2)cc1 | -3
